High-throughput results (PubChem BioAssay)
p53null 32C kill: kills p53 null cells at the permissive temperature; AID 903; hit rate 0.62% among 55,000; H1299-neo p53 null cells, ATP luminescence, 24 h, 32C; Potency, µM (series often up to 46.1 µM), for the others: at the top dose activity change, negative = cytotoxicity, usual class: cytotoxic;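 note: potency is the fitted concentration of half-maximal effect; 0% = DMSO only and -100% = full killing by 100 µM tamoxifen; nearly all actives have a fitted effect of over 55% in size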
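Cells lacking p53 (H1299-neo) are plated at 600 per well and allowed to settle overnight at 37C. Test compounds (up to 46 uM) are added and held 24 hours at 32C, then ATP is quantified by luminescence.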
S16 viability: toxic to S16 Pmp22-F2sN Schwann cells | hit rate 0.48% among 43,000 | Potency, µM (top dose mostly 57.5 µM), inactives show at the top dose activity change, negative = cytotoxicity, actives largely listed as cytotoxic | AID 1508642 | S16 Pmp22-F2sN Schwann cells viability, CellTiter-Glo, 24 h; note: potency is the fitted concentration of half-maximal effect; % is set by controls: 0 for no effect and ±100 for the full control effect; nearly all actives have a fitted effect of over 65% in size
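Luminescence from CellTiter-Glo, read by CCD camera after a 15 min room-temperature incubation, served as the viability signal. Reporter Schwann cells (S16 Pmp22-F2sN) had been treated with pin-transferred compounds for 24 h at 37C.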
pS6 MEF inh: inhibitors of mTORC1 signaling in Tsc2-/- p53-/- MEF cells; Tsc2-/- p53-/- MEF, phospho-rpS6 immunofluorescence/PI, 24 h; Potency, µM (highest dose often 38.3 µM), for the others: at the top dose activity change, negative = inhibition, hits mostly inhibitors; hit rate 0.78% among 44,000;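 note: potency is the fitted concentration of half-maximal effect; plate controls were DMSO for no effect and rapamycin for full effect; nearly all actives have a fitted effect of over 50% in size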
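Tsc2-/-, p53-/- mouse embryonic fibroblasts (empty-vector line) exposed to compound 24 hrs at 37 C, fixed, immunostained for phospho-rpS6 and counterstained with propidium iodide. Acumen laser scanning gives % positive cells from Alexa 488/PI ratio, thresholded using 7.5 nM rapamycin; PI count gives viability.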
p53null 39C tox: p53 null cell cytotoxicity, nonpermissive temperature; H1299 p53-null (neo) cells, 39C, ATPlite viability, 24 h; AID 904; hit rate 0.97% among 55,000; Potency, µM (series often up to 46.1 µM), for inactives: at the top dose activity, negative = cell killing, actives largely listed as cytotoxic;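 note: potency is the fitted concentration of half-maximal effect; 0% = DMSO only and -100% = full killing by 100 µM tamoxifen; nearly all actives have a fitted effect of over 50% in size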
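Temperature-shift cytotoxicity format: compound titrations on p53-null or A138V-expressing H1299 cells held 24 hr at 39C, cell ATP then measured, AC50 from Hill model.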
SKOV3 invasion: inhibitors of ovarian cancer cell adhesion and invasion in omental model; SKOV3ip1-GFP adhesion/invasion on 3D omental model, fluorescence; Potency, µM (top dose mostly 45.8 µM), inactives show at the highest dose activity change, negative = inhibition, usual class: inhibitors; hit rate 0.1% among 46,000;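 note: potency is the fitted concentration of half-maximal effect; plate controls were DMSO wells for no effect and tomatine positive control wells for full effect; nearly all actives have a fitted effect of over 65% in size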
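Adhesion/invasion was scored as fixed GFP-labeled SKOV3ip1 cell counts (488/509 nm), normalized to DMSO and tomatine controls. Cancer cells in serum-free medium, with four compound doses (0.36-46 umol/L), sat 2 hr at RT then 16 hr at 37 C on a 48 hr fibroblast/mesothelial/ECM culture.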
PMP22 txn: modulators of PMP22 gene transcription in S16 Schwann cells; S16 Pmp22-F2sN Schwann cells (luciferase reporters placed in the Pmp22 gene), FLuc/NLuc coincidence luminescence, 24 h; Potency, µM (titrated, usually from 57.5 µM), for the others: at the top dose activity change, negative = inhibition, hits mostly inhibitors; hit rate 2% among 43,000; AID 1508649; active = clear falling dose curves in both reporters; inconclusive = both reporters move, but less clearly or upward; inactive = either reporter flat; the % is the NLuc reporter signal; note: potency is the fitted concentration of half-maximal effect; % is set by controls: 0 for no effect and ±100 for the full control effect
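Reporter cells (S16 Pmp22-F2sN, 500–1,000 per well) exposed to compounds for 24 h, 37C, 5% CO2; lysis with FLuc read after 10 min, then Stop&Glo and NLuc read after 10 min.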
NLuc saturating: NanoLuc enzyme inhibition artifact for PMP22 screen; Potency, µM (series often up to 57.5 µM), for inactives: at the top dose activity change, negative = inhibition, usual class: inhibitors; Secreted NLuc enzyme (filtered S16 cell medium), Nano-Glo luminescence; hit rate 4% among 690; shares compounds with PMP22 txn; note: potency is the fitted concentration of half-maximal effect; % is set by controls: 0 for no effect and ±100 for the full control effect
NLuc Km ctr: inhibits NanoLuc under Km conditions, PMP22 counter-screen | shares compounds with PMP22 txn | secreted NLuc enzyme, coelenterazine luminescence, Km conditions | Potency, µM (series often up to 57.5 µM), without a hit: at the highest dose activity change, negative = inhibition, actives largely listed as inhibitors | AID 1508639 | hit rate 5% among 690; note: potency is the fitted concentration of half-maximal effect; % is set by controls: 0 for no effect and ±100 for the full control effect
FLuc ctr PMP22: counter-screen for PMP22 expression modulators: firefly luciferase inhibition; purified P. pyralis FLuc, luminescence, 10 min; 690 tested, under 10 active; Potency, µM (doses to about 57.5 µM), for the others: at the top dose activity, negative = inhibition, actives largely listed as inhibitors; shares compounds with PMP22 txn; note: % of control where 0% means no effect
Target sequence (P08659 whole entry, looked up): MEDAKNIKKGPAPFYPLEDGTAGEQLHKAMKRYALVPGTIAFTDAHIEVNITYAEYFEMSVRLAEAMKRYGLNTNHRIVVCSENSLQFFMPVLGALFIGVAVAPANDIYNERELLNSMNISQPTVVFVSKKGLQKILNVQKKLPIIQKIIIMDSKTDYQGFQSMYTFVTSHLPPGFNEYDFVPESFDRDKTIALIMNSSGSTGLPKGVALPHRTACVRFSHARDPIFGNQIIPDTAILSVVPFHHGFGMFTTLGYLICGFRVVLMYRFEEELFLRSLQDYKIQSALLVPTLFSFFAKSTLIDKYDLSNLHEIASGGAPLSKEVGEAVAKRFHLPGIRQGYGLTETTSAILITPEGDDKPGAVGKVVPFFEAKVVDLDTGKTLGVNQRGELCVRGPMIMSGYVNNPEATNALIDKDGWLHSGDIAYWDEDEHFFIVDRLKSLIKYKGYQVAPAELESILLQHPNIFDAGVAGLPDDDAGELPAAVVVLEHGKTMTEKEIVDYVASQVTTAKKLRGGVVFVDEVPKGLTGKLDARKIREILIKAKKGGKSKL
S16 F2sN tox cnf: S16 Schwann cell cytotoxicity, confirmatory; shares compounds with PMP22 txn; S16 Schwann cells viability, CellTiter-Glo ATP luminescence, 24 h; Potency, µM (doses to about 57.5 µM), without a hit: at the highest dose activity change, negative = viability loss, usual class: cytotoxic; hit rate 7% among 690; note: potency is the fitted concentration of half-maximal effect; % is set by controls: 0 for no effect and ±100 for the full control effect
PMP22 txn cnf: PMP22 transcription modulation, confirmatory | S16 Schwann cells Pmp22-F2sN, dual luciferase, 24 h | hit rate 22% among 690 | shares compounds with PMP22 txn | Potency, µM (highest dose often 57.5 µM), for the others: top-dose activity change, negative = inhibition, most hits filed as inhibitors; active = clear falling dose curves in both reporters; inconclusive = both reporters move, but less clearly or upward; inactive = either reporter flat; the % is the FLuc reporter signal; note: potency is the fitted concentration of half-maximal effect
* hit, by the source's call; i = inactive; ? = inconclusive; . = no result shown. Compounds with a hit are over-represented: about 3.1% of the library has one in this group of screens. Unless noted, calls come from the whole dose curve; as a rule, active = well fitted curve in the direction sought with a large enough effect; inconclusive = small, poorly fitted or top-dose-only effect, or another doubt; inactive = no such curve, though single readings can be large; an effect the other way counts as inactive or inconclusive.

SMILES	p53null 32C kill	S16 viability	pS6 MEF inh	p53null 39C tox	SKOV3 invasion	PMP22 txn	NLuc saturating	NLuc Km ctr	FLuc ctr PMP22	S16 F2sN tox cnf	PMP22 txn cnf
Cc1cccc(C(=O)Nc2cccc(C(=O)OCc3cc(=O)n4nc(C(C)C)sc4n3)c2)c1	0%	-7%	13%	-6%	30%	13µM*	2%	0%	?	-15%	30%
CCOc1ccc(NC(=O)Cn2c(=O)n(Cc3ccc4c(c3)OCO4)c(=O)c3ccc(C(=O)NC4CCCCC4)cc32)cc1	-3%	1%	0%	27%	i	17µM*	4%	10%	0%	?	13µM*
COCCNc1nc2c(c(=O)n(C)c(=O)n2C)n1Cc1c(F)cccc1Cl	3%	?	-1%	-25%	6%	13µM*	1%	-2%	4%	11%	-9%
CC(C)OCCCNc1ncnc2sc3c(c12)CCCC3	-3%	-10%	-20%	-8%	i	14µM*	-3%	-3%	-9%	-7%	-6%
Cc1cccc(CNC(=O)c2cnc3sc(N4CCCCCC4)nn3c2=O)c1	-14%	4%	-3%	26%	i	?	-1%	4%	3%	23%	-5%
CCc1ccc(NC(=O)CSc2nc(=O)n(Cc3ccco3)c3c2CCC3)cc1	26%	-6%	-5%	-15%	2%	?	.	.	.	.	.
COc1ccc(-c2nnc(SCC(=O)NCc3ccccc3)nc2-c2ccc(OC)c(OC)c2)cc1OC	2%	1%	-12%	1%	-10%	7.3µM*	?	?	5%	-6%	?
O=C(O)Cn1nnc(-c2cc(N3CCC(Oc4cc(F)ccc4Br)CC3)no2)n1	.	.	.	.	2%	.	.	.	.	.	.
CC(C)n1cnc2c(NCCc3ccc(O)cc3)nc(-c3csc4ccccc34)nc21	.	.	.	.	-72%	.	.	.	.	.	.
CC(C)OCCCNC(=O)CSc1c2c(nc3ccc(Cl)cc13)CCCC2	4%	?	-10%	85%	?	12µM*	-10%	5%	2%	?	19µM*
O=S(=O)(Nc1cc(F)ccc1F)c1ccc2[nH]c3c(c2c1)CCCCC3	29%	8%	-16%	10%	?	?	.	.	.	.	.
O=C(CN1C(=O)C2(CCCC2)NC[C@H]1c1cc(F)cc(F)c1)Nc1ccc2c(c1)C[C@@]1(C2)C(=O)Nc2ncccc21	.	.	.	.	5%	.	.	.	.	.	.
CCCCN(CCCC)S(=O)(=O)c1ccc(NC(=O)c2c(-c3ccccc3)noc2C)cc1	-1%	.	-1%	-4%	i	.	.	.	.	.	.
Cc1ccc(OC(C)C(=O)NCC2(N3CCOCC3)CCCCC2)cc1C (stereo not given)	-7%	-15%	?	-9%	i	?	.	.	.	.	.
Cc1ccc(-c2cc3ncc4c(n3n2)-c2ccccc2OC4)cc1	.	-5%	-9%	.	-3%	1%	.	.	.	.	.
COc1cc(-c2nc(Cn3nnc(C(=O)Nc4cc(C)cc(C)c4)c3C)c(C)o2)cc(OC)c1OC	20%	5%	-11%	18%	i	?	4.8µM*	3.9µM*	-8%	-2%	?
COc1ccc(Nc2cc(-c3cnc(N)nc3)nc(N3CCOCC3)n2)cn1	.	.	.	.	-15%	.	.	.	.	.	.
Cc1cccc(NC(=O)Cn2c(=O)c3cccn3c3ccccc32)c1C	-12%	-2%	?	86%	0%	?	-2%	3%	2%	15%	-26%
CCOCCCn1c(=N)c(C(=O)NC(C)c2ccccc2)cc2c(=O)n3cccc(C)c3nc21 (stereo not given)	11%	?	?	-3%	25%	15µM*	-13%	8%	-1%	-2%	?
CSc1cccc(Nc2ncc3cc(-c4c(Cl)cccc4Cl)c(=O)n(C)c3n2)c1	.	.	.	.	-6%	.	.	.	.	.	.
O=C(NCCCN1CCN(c2ccccc2)CC1)c1ccc2nc(CCc3ccccc3)oc2c1	2%	?	0%	-1%	?	19µM*	-15%	-6%	-6%	-26%	?
